Shown are actives, neighbours in structure and some others; about 21% of the full set was active somewhere.
Pf growth 96h: Primary qHTS for delayed death inhibitors of the malarial parasite plastid, 96 hour incubation; 320,000 compounds, 6.9% hits; P. falciparum luciferase reporter growth, 96 h; Potency, µM (doses to about 28.7 µM), for inactives: at the top dose activity change, negative = inhibition, actives largely listed as inhibitors; further: potency means the concentration at half of the fitted maximal effect; on the % scale 0 is the no-effect control and ±100 the full control effect
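P. falciparum expressing integrated firefly luciferase, in erythrocytes at 2% hematocrit, 0.05% parasitemia, incubated with compounds 96 h at 37 C, 5% CO2. Growth inhibition read as loss of luminescence; two-generation exposure targets delayed-death apicoplast inhibitors.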
Shiga inhibitor: A qHTS for Small Molecule Inhibitors of Shiga Toxin; Vero cells, Shiga toxin protein synthesis inhibition reporter; inhibition, % at 38.7 µM; 290,000 compounds, 9.2% hits; in the data active means inhibition mostly above about 28%, no sharp cut-off; inactive means mostly below about 43%; further: 0% is about no effect
CHX counter: Cycloheximide Counterscreen for Small Molecule Inhibitors of Shiga Toxin; 300,000 compounds, 12% hits; cell reporter, cycloheximide protein synthesis inhibition counterscreen; AID 2314, 2010; max response, %; in the data active means max response mostly above about 13%, no sharp cut-off; inactive means mostly below about 14%; further: read at 38.3 µM for the half of the compounds with a filed dose; 0% is about no effect
NS1 function inh: qHTS Assay for Inhibitors of Influenza NS1 Protein Function; Potency, µM (titrated, usually from 46.1 µM), for inactives: at the highest dose activity, positive = more growth; 270,000 compounds, 0.4% hits; AID 2326, 2010; calls by dose curve; further: potency means the concentration at half of the fitted maximal effect; actives are rising curves; nearly all actives have a fitted effect of over 50% in size
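In this qHTS, NS1 from influenza A is expressed in budding yeast, where it slows growth. Cells are switched from glucose to 2% galactose medium (pH 6.0, -URA), treated with compound, and growth recovery is read at OD600.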
Pf growth 48h: Primary qHTS for delayed death inhibitors of the malarial parasite plastid, 48 hour incubation. P. falciparum luciferase growth in erythrocytes, 48 h. Potency, µM (highest dose often 28.7 µM), without a hit: at the top dose activity change, negative = inhibition, hits mostly inhibitors. 310,000 compounds, 5.9% hits; further: potency means the concentration at half of the fitted maximal effect; on the % scale 0 is the no-effect control and ±100 the full control effect
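Growth was read as firefly luciferase luminescence after a 48 h, 37 C, 5% CO2 exposure of compounds to reporter-bearing P. falciparum cultures (0.1% parasitemia, 2% hematocrit final) in Albumax-supplemented RPMI 1640.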
Active calls of the source: *. Unless noted, the call rests on the fitted dose curve; in most records, active means well fitted inhibition curve with a large enough effect; inconclusive means small, poorly fitted or top-dose-only effect, or another doubt; inactive means no such curve, though single readings can be large or run the other way.

How did CC(C)N(CCc1ccncc1)C(=S)Nc1ccc(F)c(Cl)c1 do in these assays?
Pf growth 96h: inconclusive; Shiga inhibitor: -13; CHX counter: -5; Pf growth 48h: 11%

Results for Cc1ccc(-n2ncc3c2CCCC3NC(=O)c2ocnc2C)cc1C (centres undefined) ?
Pf growth 96h: 31%; Shiga inhibitor: -10; CHX counter: 5; NS1 function inh: -5%; Pf growth 48h: -16%

What do the screens show for `CN(C)C(=O)CN1C(=O)NC2(CCCc3ccccc32)C1=O` (centres undefined)?
Pf growth 96h: 21%; Shiga inhibitor: -20; CHX counter: 1; NS1 function inh: 6%; Pf growth 48h: -2%

What do the screens show for `Cc1cc(C)nc(N2CCCC(C(=O)Nc3nc4ccc(S(C)(=O)=O)cc4s3)C2)n1` (centres undefined)?
Shiga inhibitor: -14; CHX counter: 1; NS1 function inh: -39%; Pf growth 48h: 7.4µM*

How did O=C(Oc1ccc2ccccc2c1)c1cncc(Br)c1 do in these assays?
Pf growth 96h: 53%; Shiga inhibitor: -13; CHX counter: 2; NS1 function inh: 10%

How did O=C(Nc1ccc(Nc2ccccc2)cc1)C1CC1 do in these assays?
Pf growth 96h: 32%; Shiga inhibitor: 50; CHX counter: 21*; NS1 function inh: 13%; Pf growth 48h: inconclusive

How did CCOc1cc(/C=C/c2nc3cc(C)c(C)cc3s2)ccc1OCC(=O)N1CCOCC1 do in these assays?
Pf growth 96h: 10µM*; Shiga inhibitor: -92; CHX counter: 5; NS1 function inh: 12%; Pf growth 48h: inconclusive

Results for CCNC(=S)N(CCc1c(C)[nH]c2ccc(C)cc12)Cc1cc(OC)c(OC)c(OC)c1 ?
Pf growth 96h: inconclusive; Shiga inhibitor: -18; CHX counter: -2; NS1 function inh: -9%; Pf growth 48h: inconclusive

How did COCCN(C(=O)c1ccccc1F)c1nnc(-c2ccc(OC)cc2)s1 do in these assays?
Pf growth 96h: inconclusive; Shiga inhibitor: 46*; CHX counter: 32*; NS1 function inh: -9%; Pf growth 48h: -23%

How did COc1ccc(CCNC(=O)c2ccc(SC)cc2OC)cc1 do in these assays?
Pf growth 96h: 2.6µM*; Shiga inhibitor: -12; CHX counter: 4; NS1 function inh: -9%; Pf growth 48h: inconclusive

How did CCn1c(-c2cc(-c3cccc(OC)c3)nc3ccccc23)n[nH]c1=S do in these assays?
Shiga inhibitor: -18; CHX counter: 2; NS1 function inh: 11%; Pf growth 48h: -28%

How did Cc1ccc(C(=O)OCc2ccc3c(c2)OCO3)cc1S(=O)(=O)N1CCCCC1 do in these assays?
Shiga inhibitor: -16; CHX counter: 6; NS1 function inh: inconclusive; Pf growth 48h: inconclusive

Results for CN(C)S(=O)(=O)N1CCC(Oc2cccc(C(=O)NC3CCCCCC3)c2)CC1 ?
Pf growth 96h: inconclusive; Shiga inhibitor: 17; CHX counter: -2; NS1 function inh: -21%; Pf growth 48h: inconclusive

Results for O=C(COc1ccccc1)N/N=C/c1sc(=O)n(Cc2cccc(C(=O)O)c2)c1Cl ?
Pf growth 96h: inconclusive; Shiga inhibitor: -6; CHX counter: -2; NS1 function inh: 16%; Pf growth 48h: inconclusive

How did O=C(NCCC1=CCCCC1)C1CCN(C(=O)c2ccc(Br)cc2)CC1 do in these assays?
Pf growth 96h: inconclusive; Shiga inhibitor: -2; CHX counter: 1; NS1 function inh: 3%; Pf growth 48h: -15%

How did COc1ccc(C(=O)NCCCOC(C)C)cc1OC1CCN(C(C)=O)CC1 do in these assays?
Pf growth 96h: -18%; Shiga inhibitor: 96*; CHX counter: 36*; NS1 function inh: -6%; Pf growth 48h: -3%

Results for COc1ccc(N2CCN(C(=O)CNC(=O)c3ccco3)CC2)cc1 ?
Pf growth 96h: inconclusive; Shiga inhibitor: -5; CHX counter: -3; NS1 function inh: 8%; Pf growth 48h: 2%

How did COc1ccc(-c2noc(C3CCCN(C(=O)c4ccccc4OC)C3)n2)cc1OC (centres undefined) do in these assays?
Pf growth 96h: inconclusive; Shiga inhibitor: 29; CHX counter: 23*; NS1 function inh: -60%; Pf growth 48h: inconclusive

Results for COc1ccccc1/C=C/C=N/NC(=O)c1ccc2nc[nH]c2c1 ?
Pf growth 96h: 9.3µM*; Shiga inhibitor: -20; CHX counter: -6; Pf growth 48h: inconclusive

How did CCOC(=O)N1CCN(C(=O)CCCn2nc(C)c3sc4ccccc4c3c2=O)CC1 do in these assays?
Pf growth 96h: 14%; Shiga inhibitor: 68*; CHX counter: 13; NS1 function inh: -63%; Pf growth 48h: 5.2µM*

What do the screens show for `CCOc1ccc(CCNC(=O)c2c(C)noc2C)cc1OCC`?
Pf growth 96h: -4%; Pf growth 48h: inconclusive

Results for CCOc1ccc(Nc2nc(-c3sc(N)nc3C)cs2)cc1 ?
Pf growth 96h: 50%; Shiga inhibitor: 14; CHX counter: 14*; NS1 function inh: 16%; Pf growth 48h: inconclusive
